# Measurements as given in PubChem BioAssay (NCI).
# The panel holds about 83,000 compounds, 20% with a hit somewhere; the sample as a whole holds those more often.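 How to read the values: 0–100, growth inhibition (40 = 60% inhibited); 0, no net growth; -100 to 0, cell death (-40 = 40% of starting cells died; -100 = all dead).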 A number with no mark means an inactive call. The source made the active and inactive calls. The calls were made as follows: active = growth percent below 10; inactive = the rest.
# How the values were obtained:
# Experiment in all cases: NCI-60 one-dose screen, 48 h (100 = growth as untreated, 0 = no growth, -100 = all killed)
# Settings in all cases: 10 µM unless noted
# [1] = tested on: HCT-15 colon
# [2] = tested on: HT29 colon
# [3] = tested on: SNB-75 CNS
# [4] = tested on: SNB-19 CNS
# [5] = tested on: PC-3 prostate
# [6] = tested on: SK-MEL-5 melanoma
# [7] = tested on: UACC-62 melanoma
# [8] = tested on: LOX IMVI melanoma
# [9] = tested on: SK-MEL-28 melanoma
Compound,growth [1],growth [2],growth [3],growth [4],growth [5],growth [6],growth [7],growth [8],growth [9]
COC(=O)[C@H](C(C)C)n1c(=O)c2cc(OC)c(OC)cc2c2cnc3[nH]ccc3c21,41.3%,45.5%,13.2%,77.7%,29.2%,58.8%,22.3%,28.2%,62.2%
COc1cccc(/C=C2/C(=O)N(Cc3ccco3)SC2=S)c1OC,97.2%,90.1%,71.8%,107%,103%,97.5%,93.8%,33.8%,101%
Cc1ccc(NC(=O)c2sc3nc4c(cc3c2N)C(=O)CCC4)cc1C,30.6%,9.71% (active),-10.3% (active),69.3%,22.4%,26.9%,39.6%,39.2%,37.3%
CC1=N/C(=C\c2cccc(Br)c2)C(=O)O1,104%,108%,97.7%,105%,101%,100%,104%,100%,114%
COc1ccc2[nH]c(=O)c(/C=C/C(=O)c3ccc(Nc4nccc(-c5ccc6ccccc6c5)n4)cc3)cc2c1,110%,102%,95.7%,91.9%,98.2%,101%,88.7%,100%,108%
CN1C2CCC1/C(=C\c1ccc(Cl)cc1)C1=C2[C@@H](c2ccc(Cl)cc2)C(C#N)=C(N)O1 (some centres undefined),71.9%,65.2%,92.4%,99.8%,82.4%,88.9%,75.7%,91.7%,80%
C[C@H](CCC(=O)O)[C@H]1CC[C@H]2[C@@H]3CC[C@@H]4/C(=C\c5ccco5)C(=O)/C(=C\c5ccco5)C[C@]4(C)[C@H]3CC[C@]12C,28.5%,59.6%,101%,79%,52.6%,47.4%,17.2%,31.6%,44.3%
NC(CC(=O)O)C(=O)OCc1ccccc1 (centres undefined),95.1%,115%,65.5%,101%,103%,97.8%,94.5%,107%,99.1%
CNC(=S)N/N=C/CSC/C=N/NC(=S)NC,87.8%,24.4%,88.1%,101%,57%,81.1%,89.2%,84.6%,99.3%
COc1ccc(/C=C2\N=C3SC=C(N)N3C2=O)cc1,20.7%,9.12% (active),25.2%,53.8%,20.6%,4.65% (active),23%,-47.5% (active),43.7%
CC(=O)/C(=C/c1cccc(Cl)c1)C(=O)c1ccccc1,70%,67.7%,84.7%,94.3%,63.1%,89.9%,83.3%,6.93% (active),90.9%
COc1cccc2c1C(=O)c1c(O)c3c(c(O)c1C2=O)C[C@@](O)(/C(C)=N/NC(=O)c1ccc(Cl)cc1)C[C@@H]3OC1CC(N)C(O)C(C)O1 (some centres undefined),16.4%,-42.6% (active),-84.3% (active),5.54% (active),-36.5% (active),-45.2% (active),-72.8% (active),-44.6% (active),-32.3% (active)
COc1ccc(/C=C2\N=C3Sc4cc(Cl)ccc4C(=O)N3C2=O)cc1,102%,104%,76.8%,101%,85.5%,99.8%,98%,98.8%,103%
NCCN1CCN(c2nccc(-c3ccc4ccccc4c3)n2)CC1,4.28% (active),-33.6% (active),82.1%,63.9%,45.6%,54.9%,-65.3% (active),-64.8% (active),-43.4% (active)
O=C1c2cc3c(cc2-c2c1c1cc(Cl)c(Cl)cc1c(=O)n2CCCn1ccnc1)OCO3,13%,-8.33% (active),9.95% (active),13.4%,25.3%,-9.98% (active),-38.1% (active),-53.6% (active),44.3%
C#Cc1nc(Nc2cc(C)[nH]n2)c2ccccc2n1,-25.6% (active),-30.1% (active),-88.9% (active),13.3%,-42.1% (active),-84.9% (active),-81.5% (active),-74.8% (active),-58.5% (active)
